Data on 158 variants can be found in a collection of fitness landscapes (doi:10.1016/j.celrep.2020.107928).

Over roughly 81,000 sequences, “one-hybrid fitness for binding NBS DNA” has its median near -0.1; the highest 2% begin near 0.36. Shown is part of a subset that was picked to be rich in the highest values.

B1: Caulobacter ParB omega fusion; a variant is named by its letters at X, in order, B8GW30 (parent)
chain: MESVVVGEPGMSEGRRGLGRGLSALLGEVDAAPAQAPGEQLGGSREAPIEILQRNPDQPRRTFREEDLEDLSNSIREKGVLQPILVRPSPDTAGEYQIVAGERAWRAAQRAGLKTVPIMVRELDDLAVLEIGIIENVQRADLNVLEEALSYKVLMEKFERTQENIAQTIGKSXSHVANXMRLLXLPDEVQSYLVSGELTAXHARAIAAAADPVALAKQIIEGGLSVRETEALARKAPNLSAGKSKGGRPPRVKDTDTQALESDLSSVLGLDVSIDHRGSTGTLTITYATLEQLDDLCNRLTRGI

In this assay the parent is B1. Put plainly: one-hybrid fitness for binding NBS DNA (the Noc-binding site; scaled: cognate 1, non-cognate 0); higher = stronger binding. The following applies: with NBS DNA site. The method in brief:
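Selection: bacterial one-hybrid in E. coli USO, HIS3 reporter with the site 19 bp from the promoter, 48 hours at 37°C on M9-minus-histidine plus 0.1 mM IPTG and 5 mM 3-AT. Libraries were Caulobacter ParB with four randomised specificity codons, sequenced on Illumina before and after selection. Fitness is the rescaled log change in variant-to-wild-type read ratio, anchored to the cognate and non-cognate sites.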
Regarding RKAG, the “one-hybrid fitness for binding NBS DNA” value was no more than 0.2.
Take RKFH: the “one-hybrid fitness for binding NBS DNA” value came out at 0.212.
For the variant RCFT, the “one-hybrid fitness for binding NBS DNA” value came to 0.423.
For RKFD, the “one-hybrid fitness for binding NBS DNA” value was no more than 0.2.
ALQE: the “one-hybrid fitness for binding NBS DNA” value was no more than 0.2.
The value for NTTI was no more than 0.2; that for VKDD was no more than 0.2; that for SFVF was no more than 0.2.
Consider WRVA, for which the “one-hybrid fitness for binding NBS DNA” value was no more than 0.2.
As to QPIR, the “one-hybrid fitness for binding NBS DNA” value was no more than 0.2.
For QKIH, the “one-hybrid fitness for binding NBS DNA” value was no more than 0.2.
With QRIF the figure was no more than 0.2; with QRID, no more than 0.2; with QKIR, 0.37.
With QRPN the figure was no more than 0.2; with QKPR, 0.271.
QRIR: the “one-hybrid fitness for binding NBS DNA” value was 0.686.
The value for QCIR was 0.476.
For QRPR, the “one-hybrid fitness for binding NBS DNA” value is 0.543.
With QSIR, the “one-hybrid fitness for binding NBS DNA” value worked out at 0.336.
Take HKRE: the “one-hybrid fitness for binding NBS DNA” value was no more than 0.2.
The value for TTVD was no more than 0.2; that for RYII was no more than 0.2; that for YVSR was no more than 0.2.
VVAC: the “one-hybrid fitness for binding NBS DNA” value was no more than 0.2.
With CQVS, the “one-hybrid fitness for binding NBS DNA” value was no more than 0.2.
Consider GESL, for which the “one-hybrid fitness for binding NBS DNA” value is no more than 0.2.
With PASE the figure was no more than 0.2; with TQWR, no more than 0.2; with YKER, no more than 0.2.
With SGPG, the “one-hybrid fitness for binding NBS DNA” value was no more than 0.2.
Turning to RKED, the “one-hybrid fitness for binding NBS DNA” value was no more than 0.2.
On to RKES, for which the “one-hybrid fitness for binding NBS DNA” value came to 0.434.
Regarding RKEC, the “one-hybrid fitness for binding NBS DNA” value was no more than 0.2.
On to RSET, for which the “one-hybrid fitness for binding NBS DNA” value is no more than 0.2.
With RKEP the figure was no more than 0.2; with RKEN, no more than 0.2.
Regarding RKET, the “one-hybrid fitness for binding NBS DNA” value is 0.528.
On to RSER, for which the “one-hybrid fitness for binding NBS DNA” value was no more than 0.2.
For the variant RKER, the “one-hybrid fitness for binding NBS DNA” value worked out at 0.475.
As for TPNM, the “one-hybrid fitness for binding NBS DNA” value was no more than 0.2.
As for GAKV, the “one-hybrid fitness for binding NBS DNA” value was no more than 0.2.
With PFSN the figure was no more than 0.2; with GRHM, no more than 0.2; with ESQL, no more than 0.2.
For SDYT, the “one-hybrid fitness for binding NBS DNA” value is no more than 0.2.
Take TGQV: the “one-hybrid fitness for binding NBS DNA” value was no more than 0.2.
With AFRG the figure was no more than 0.2.
In the case of AFCR, the “one-hybrid fitness for binding NBS DNA” value was no more than 0.2.
The value for QMKP was 0.277; that for QMKS was 0.668.
With QMVS, the “one-hybrid fitness for binding NBS DNA” value turned out to be 0.282.
With QMKI, the “one-hybrid fitness for binding NBS DNA” value was 0.322.
As to QMKN, the “one-hybrid fitness for binding NBS DNA” value was 0.4.
For QMQQ, the “one-hybrid fitness for binding NBS DNA” value was no more than 0.2.
With QMVQ the figure was 0.283.
With QMKE the figure was 0.215.
On to QMKH, for which the “one-hybrid fitness for binding NBS DNA” value turned out to be 0.559.
Consider QMKF, for which the “one-hybrid fitness for binding NBS DNA” value is 0.3.
For the variant QMKD, the “one-hybrid fitness for binding NBS DNA” value was 0.313.
Take QMKQ: the “one-hybrid fitness for binding NBS DNA” value was determined as 0.417.
With TPAD the figure was no more than 0.2; with RQKV, 0.237.
As for CAYF, the “one-hybrid fitness for binding NBS DNA” value was no more than 0.2.
For the variant LIRD, the “one-hybrid fitness for binding NBS DNA” value is no more than 0.2.
PIRV: the “one-hybrid fitness for binding NBS DNA” value was no more than 0.2.
As to QPRM, the “one-hybrid fitness for binding NBS DNA” value was no more than 0.2.
QHRM: the “one-hybrid fitness for binding NBS DNA” value worked out at 0.379.
As for QCYM, the “one-hybrid fitness for binding NBS DNA” value is no more than 0.2.
In the case of QTYM, the “one-hybrid fitness for binding NBS DNA” value was no more than 0.2.
For QKDM, the “one-hybrid fitness for binding NBS DNA” value is no more than 0.2.
As to QCRM, the “one-hybrid fitness for binding NBS DNA” value amounted to 0.505.
Turning to QTRM, the “one-hybrid fitness for binding NBS DNA” value was 0.562.
Take QKYM: the “one-hybrid fitness for binding NBS DNA” value was no more than 0.2.
Take QKRM: the “one-hybrid fitness for binding NBS DNA” value came to 0.4.
With QTDM the figure was no more than 0.2.
In the case of QHQM, the “one-hybrid fitness for binding NBS DNA” value is no more than 0.2.
As to QHDM, the “one-hybrid fitness for binding NBS DNA” value is no more than 0.2.
With IVMP the figure was no more than 0.2.
For the variant STQT, the “one-hybrid fitness for binding NBS DNA” value was no more than 0.2.
The value for NHEL was no more than 0.2.
Turning to TDNM, the “one-hybrid fitness for binding NBS DNA” value was no more than 0.2.
Turning to IHYS, the “one-hybrid fitness for binding NBS DNA” value is no more than 0.2.
On to RIDA, for which the “one-hybrid fitness for binding NBS DNA” value is no more than 0.2.
Consider LSVV, for which the “one-hybrid fitness for binding NBS DNA” value was no more than 0.2.
With TPRN, the “one-hybrid fitness for binding NBS DNA” value was no more than 0.2.
With NHPC, the “one-hybrid fitness for binding NBS DNA” value was no more than 0.2.
With LYSC, the “one-hybrid fitness for binding NBS DNA” value was no more than 0.2.
For the variant GAPG, the “one-hybrid fitness for binding NBS DNA” value was no more than 0.2.
Turning to PSHR, the “one-hybrid fitness for binding NBS DNA” value was no more than 0.2.
With RVAG the figure was no more than 0.2.
As for YGRN, the “one-hybrid fitness for binding NBS DNA” value is no more than 0.2.
As to AHAS, the “one-hybrid fitness for binding NBS DNA” value is no more than 0.2.
With QRYM the figure was 0.353; with QMDM, no more than 0.2; with QSYM, no more than 0.2.
The value for QRRM was 0.589; that for QMRM was 0.45.
As to QSRM, the “one-hybrid fitness for binding NBS DNA” value was 0.402.
For QSDM, the “one-hybrid fitness for binding NBS DNA” value was no more than 0.2.
Take QMYM: the “one-hybrid fitness for binding NBS DNA” value was no more than 0.2.
Turning to QRWM, the “one-hybrid fitness for binding NBS DNA” value was 0.254.
As to PHEA, the “one-hybrid fitness for binding NBS DNA” value was no more than 0.2.
For the variant DNPI, the “one-hybrid fitness for binding NBS DNA” value is no more than 0.2.
For the variant DRGT, the “one-hybrid fitness for binding NBS DNA” value is no more than 0.2.
Consider QTEH, for which the “one-hybrid fitness for binding NBS DNA” value is no more than 0.2.
QRDT: the “one-hybrid fitness for binding NBS DNA” value amounted to 0.671.
For the variant QPET, the “one-hybrid fitness for binding NBS DNA” value was no more than 0.2.
Regarding NRGT, the “one-hybrid fitness for binding NBS DNA” value was no more than 0.2.
As to QRGT, the “one-hybrid fitness for binding NBS DNA” value was determined as 0.822.
Regarding NRHT, the “one-hybrid fitness for binding NBS DNA” value was no more than 0.2.
With DRHT the figure was no more than 0.2; with QTET, 0.439; with QRHT, 0.789.
Regarding LHGL, the “one-hybrid fitness for binding NBS DNA” value is no more than 0.2.
With SEHS the figure was no more than 0.2; with AWHA, no more than 0.2.
The value for AGPD was no more than 0.2; that for CCAY was no more than 0.2; that for GPLH was no more than 0.2.
As to DGTS, the “one-hybrid fitness for binding NBS DNA” value was no more than 0.2.
In the case of QRYT, the “one-hybrid fitness for binding NBS DNA” value came out at 0.744.
As for QRWF, the “one-hybrid fitness for binding NBS DNA” value was no more than 0.2.
With QRNT the figure was 0.822; with QRWG, no more than 0.2.
As to DRNT, the “one-hybrid fitness for binding NBS DNA” value is no more than 0.2.
For QRET, the “one-hybrid fitness for binding NBS DNA” value worked out at 0.603.
Consider QSET, for which the “one-hybrid fitness for binding NBS DNA” value came to 0.253.
With QCET, the “one-hybrid fitness for binding NBS DNA” value was 0.352.
Turning to QRWT, the “one-hybrid fitness for binding NBS DNA” value amounted to 0.707.
QWNT: the “one-hybrid fitness for binding NBS DNA” value is no more than 0.2.
As for DPRH, the “one-hybrid fitness for binding NBS DNA” value was no more than 0.2.
As for TCSP, the “one-hybrid fitness for binding NBS DNA” value is no more than 0.2.
EGGL: the “one-hybrid fitness for binding NBS DNA” value is no more than 0.2.
Turning to QSFQ, the “one-hybrid fitness for binding NBS DNA” value was no more than 0.2.
As to PGPS, the “one-hybrid fitness for binding NBS DNA” value is no more than 0.2.
LKHN: the “one-hybrid fitness for binding NBS DNA” value was no more than 0.2.
With PPQT the figure was no more than 0.2.
On to VKFG, for which the “one-hybrid fitness for binding NBS DNA” value was no more than 0.2.
With DVTN the figure was no more than 0.2.
Turning to TRRA, the “one-hybrid fitness for binding NBS DNA” value came to 0.25.
Take LSWG: the “one-hybrid fitness for binding NBS DNA” value was no more than 0.2.
Take KASG: the “one-hybrid fitness for binding NBS DNA” value is no more than 0.2.
Take PNWS: the “one-hybrid fitness for binding NBS DNA” value was no more than 0.2.
As for ISHA, the “one-hybrid fitness for binding NBS DNA” value was no more than 0.2.
Turning to TEKA, the “one-hybrid fitness for binding NBS DNA” value was no more than 0.2.
As to QFRT, the “one-hybrid fitness for binding NBS DNA” value amounted to 0.309.
For the variant QRLM, the “one-hybrid fitness for binding NBS DNA” value amounted to 0.322.
With QKET, the “one-hybrid fitness for binding NBS DNA” value turned out to be 0.391.
QRRE: the “one-hybrid fitness for binding NBS DNA” value was found to be 0.346.
The value for QRRT was 0.863.
Take QRCT: the “one-hybrid fitness for binding NBS DNA” value is 0.806.
The value for QKEH was no more than 0.2.
In the case of QILT, the “one-hybrid fitness for binding NBS DNA” value was 0.236.
Consider QACT, for which the “one-hybrid fitness for binding NBS DNA” value was found to be 0.363.
As to QRLT, the “one-hybrid fitness for binding NBS DNA” value came out at 0.731.
For the variant DRCT, the “one-hybrid fitness for binding NBS DNA” value was no more than 0.2.
The value for QKES was 0.275.
